Test results published in PubChem BioAssay AID623911 (Vanderbilt High Throughput Screening Facility, 2012).
The whole screen tested about 2,100 compounds, of which about 770 (37%) were called active.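 Rule for the calls: active = by-eye trace score of 1 for enhancers or -1 for inhibitors, so actives lie on both sides (some results past the limit were not filed as active); inactive = score 0, or 3 fluorescent, or 4 baseline rise.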 This is one part of the list.

The molecules below were run against G protein-activated inward rectifier potassium channel 2 (Homo sapiens) + G protein-activated inward rectifier potassium channel 1 (Homo sapiens) (UniProt P48051+P48549) (assay: GIRK1/2 thallium flux modulators, retest, confirmation, cell-based, HEK293 rmGlu8/hGIRK1/2, FluoZin-2 (AID 623911)). Details: HEK293 rmGlu8/hGIRK1/2, thallium flux FluoZin-2; actives lie on both sides; glutamate co-added at its EC20 level.
Chain of G protein-activated inward rectifier potassium channel 2 (Homo sapiens) + G protein-activated inward rectifier potassium channel 1 (Homo sapiens) (P48051 whole entry, looked up): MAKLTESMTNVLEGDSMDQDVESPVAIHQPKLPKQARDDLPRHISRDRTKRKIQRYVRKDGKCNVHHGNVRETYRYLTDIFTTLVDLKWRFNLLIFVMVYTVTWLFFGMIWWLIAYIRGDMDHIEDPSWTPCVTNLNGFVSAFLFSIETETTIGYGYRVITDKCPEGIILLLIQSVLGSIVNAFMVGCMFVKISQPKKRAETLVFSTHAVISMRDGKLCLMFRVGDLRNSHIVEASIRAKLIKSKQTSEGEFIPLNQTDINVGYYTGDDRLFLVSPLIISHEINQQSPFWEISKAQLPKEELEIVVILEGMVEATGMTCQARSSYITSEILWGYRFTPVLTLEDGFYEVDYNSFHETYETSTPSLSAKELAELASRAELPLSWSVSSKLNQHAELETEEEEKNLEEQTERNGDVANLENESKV
Chain of G protein-activated inward rectifier potassium channel 2 (Homo sapiens) + G protein-activated inward rectifier potassium channel 1 (Homo sapiens) (P48549 whole entry, looked up): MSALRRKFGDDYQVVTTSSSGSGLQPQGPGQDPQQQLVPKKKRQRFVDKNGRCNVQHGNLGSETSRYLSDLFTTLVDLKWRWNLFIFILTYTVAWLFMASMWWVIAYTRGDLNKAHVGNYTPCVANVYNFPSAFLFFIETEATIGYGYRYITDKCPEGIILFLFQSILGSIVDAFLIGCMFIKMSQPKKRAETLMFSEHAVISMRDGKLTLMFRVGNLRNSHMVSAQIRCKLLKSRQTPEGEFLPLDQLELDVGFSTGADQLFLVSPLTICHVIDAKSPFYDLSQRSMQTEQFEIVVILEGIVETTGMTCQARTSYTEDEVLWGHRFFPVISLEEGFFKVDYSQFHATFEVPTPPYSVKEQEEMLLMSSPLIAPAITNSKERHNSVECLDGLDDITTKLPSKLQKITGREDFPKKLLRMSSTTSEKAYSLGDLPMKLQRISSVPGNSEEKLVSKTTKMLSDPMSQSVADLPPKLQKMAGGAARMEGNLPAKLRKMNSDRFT
With COc1cccc(NC(=O)CSc2nc(N)cc(N)n2)c1 the manual score was 0 (inactive).
In the case of COC(=O)C(CC(C)C)NC(=O)c1ccc([N+](=O)[O-])c(C)c1 (stereo not given), the manual score is reported as 0 (inactive).
In the case of Cc1ccc2c(c1)N(CC(=O)N(Cc1ccccn1)Cc1ccco1)C(=O)C(C(C)C)O2 (stereo not given), the manual score is reported as -0.5 (inactive).
Cc1cc(-c2n[nH]c(=S)n2/N=C/c2ccc(Br)s2)n[nH]1 was tested, and the manual score was 0 (inactive).
For S=c1[nH]nc(-c2ccco2)n1/N=C/c1ccc(Br)s1, the manual score was 0 (inactive).
CCc1ccc(Nc2nc3ccccc3c(=O)s2)cc1 was tested, and the manual score was 1 (active).
With CC(C)n1cc(NC(=O)c2cc(-c3ccccc3)on2)cn1 the manual score was 1 (active).
With CSc1cccc(NC(=O)COc2ccccc2)c1 the manual score was 1 (active).
COc1ccc(-n2c(=S)[nH]c3ccccc32)cc1 was tested, and the manual score was 0 (inactive).
For COc1ccc(-n2nnnc2SCC(=O)N2CCOCC2)cc1, the manual score was -0.5 (inactive).
For CN(C(=O)CSC1=Nc2ccccc2C2=NC(c3ccccc3)C(=O)N12)C1CCCCC1 (stereo not given), the manual score was -1 (active).
Cc1ccc(C(=O)N/N=C(/CC(=O)c2cccs2)C(F)(F)F)cc1 was tested, and the manual score was 1 (active).
CCOC(=O)c1cc(NC(=O)SCC(=O)O)c(C)nc1C was tested, and the manual score was 0 (inactive).
In the case of Cc1ccc(NC(=O)C(c2ccccc2)C2CCCC2)cc1 (stereo not given), the manual score is reported as 0 (inactive).
In the case of Cc1ccc(NC(=O)CSc2nccn2C)cc1S(=O)(=O)N1CCOCC1, the manual score is reported as 0 (inactive).
For O=C(O/N=C\c1ccc(N2CCCCC2)c([N+](=O)[O-])c1)c1c(F)cccc1F, the manual score was 0 (inactive).
With CCOC(=O)C(C(=O)OCC)c1cc(Br)c2noc3c2c1C(=O)c1ccccc1-3 the manual score was 3 (inactive).
O=C(Nc1nc2ccccc2s1)c1cc(-c2ccccc2)nn1-c1ccccc1 was tested, and the manual score was 0 (inactive).
With O=C(C1CCCN(Cc2cccs2)C1)N1CCCCCC1 (stereo not given) the manual score was 0 (inactive).
With Cc1ccc(NC(=O)CSc2nnc(CCNC(=O)OC(C)(C)C)o2)c(C)c1 the manual score was 0 (inactive).
For Cc1ccc(C)c(NC(=S)NNC(=O)c2csc(C(C)C)c2)c1, the manual score was 1 (active).
In the case of Cc1ccc(CSc2ncnc3c2cnn3-c2ccc(C)cc2)cc1, the manual score is reported as 1 (active).
In the case of Cc1cccc(NC(=S)NC(=O)c2cccs2)n1, the manual score is reported as 1 (active).
With Cc1cc([N+](=O)[O-])ccc1-c1ccc(C2Nc3ccccc3C(=O)N2O)o1 (stereo not given) the manual score was 0 (inactive).
With CCN(CC)C(=S)NC(=O)c1ccc(Cl)cc1Cl the manual score was 1 (active).
With CCOc1ccc(OCCSc2nc3ccccc3[nH]2)cc1 the manual score was 1 (active).
In the case of Cc1ccc(OCC(=O)Nc2ccc(C)c(S(=O)(=O)N3CCCCC3)c2)c([N+](=O)[O-])n1, the manual score is reported as 1 (active).
For CCC1(C)CC(c2csc(N)n2)CCO1 (stereo not given), the manual score was 0 (inactive).
With CCOC(=O)c1ccc(NC(=O)N2CCN(Cc3cccc(F)c3)CC2)cc1 the manual score was -1 (active).
With O=C(Nc1ccc(OCC(=O)N2CCC(Cc3ccccc3)CC2)cc1)c1ccco1 the manual score was 0 (inactive).
With COC(=O)c1ccccc1NC(=S)NC(NC(=O)c1ccco1)C(Cl)(Cl)Cl (stereo not given) the manual score was 0 (inactive).
With COC(=O)c1c(NC(=O)CSc2nnc(-c3cccnc3)n2Cc2ccco2)sc(C)c1C the manual score was -0.5 (inactive).
O=C(C[n+]1cc(-c2ccccc2)n2c1CCC2)OCc1ccccc1 was tested, and the manual score was 0 (inactive).
Cc1ccc(NC(=O)c2cc(NC(=O)CCC(=O)O)ccc2N2CCCCC2)cc1 was tested, and the manual score was 0 (inactive).
In the case of Cc1ccc(/C(O)=C2\C(=O)C(=O)N(c3cc(C)on3)C2c2cccc(Br)c2)cc1 (stereo not given), the manual score is reported as 0 (inactive).
COc1ccc2[nH]c(C)c(C(=O)CN3CC(C)OC(C)C3)c2c1 (stereo not given) was tested, and the manual score was 0 (inactive).
With O=C(N/N=C/c1ccc(Sc2ccccn2)o1)c1cc2ccccc2cc1O the manual score was 1 (active).
For CCCn1nc2cc(C(=O)NCCc3ccc(C)cc3)ccc2c1OCC, the manual score was 0 (inactive).
For CCOc1cc(C(=O)NCc2ccncc2)cc(OCC)c1OCC, the manual score was 0 (inactive).
With CCOc1ccc(-c2nc(-c3ccc(OC)cc3)no2)cc1OCC the manual score was 0 (inactive).
With Cc1ccc(NC(=S)c2nc3ccccc3[nH]2)cc1 the manual score was 1 (active).
With O=C(Nc1nnc(-c2ccc3c(c2)CCCC3)o1)C1COc2ccccc2O1 (stereo not given) the manual score was 1 (active).
Cc1ccc(-c2cc(-c3cccs3)[nH]n2)c(O)c1 was tested, and the manual score was 0 (inactive).
In the case of S=c1[nH]nc(-c2cc3c(s2)-c2ccccc2CC3)o1, the manual score is reported as 1 (active).
In the case of Cc1ccc(NC(=S)Nc2ccc(Cl)c(Cl)c2)c(OC(F)F)c1, the manual score is reported as 1 (active).
For COC(=O)c1ccc(-n2c(C)cc(C(=O)CSc3ccc(NC(C)=O)cc3)c2C)cc1, the manual score was 1 (active).
O=C(NC(=S)N1CCN(c2ccc([N+](=O)[O-])cc2)CC1)c1ccc(F)cc1 was tested, and the manual score was 1 (active).
With NS(=O)(=O)c1ccc(NC(=O)C2COc3ccccc3O2)cc1 (stereo not given) the manual score was 0 (inactive).
With COc1ccc(N2CCN(c3nc4c(c(=O)n(C)c(=O)n4C)n3Cc3ccccc3)CC2)cc1 the manual score was -1 (active).
In the case of O=C(COC(=O)C1CC(=O)N(Cc2ccccc2)C1)Nc1ccc2c(c1)OCO2 (stereo not given), the manual score is reported as 0 (inactive).
For C=C(C)CNC(=S)N/N=C(\C)c1ccc(Cl)s1, the manual score was 1 (active).
With Cc1c(Cl)cccc1NC(=S)/C(=C(\[O-])c1ccc(Cl)s1)[n+]1ccccc1 the manual score was 0 (inactive).
With O=C(NC(=S)Nc1nc2ccccc2s1)c1ccco1 the manual score was 1 (active).
For CN(C)CCCN1C(=O)c2oc3ccccc3c(=O)c2C1c1cccs1 (stereo not given), the manual score was 0 (inactive).
CC1CC2=C(CC1/C=N/NC(N)=S)C(C)(C)CCC2 (stereo not given) was tested, and the manual score was 0 (inactive).
With CCOC(=O)c1c(NC(=O)CSc2nnc(-c3ccncc3)n2Cc2ccco2)sc(C(C)=O)c1C the manual score was -1 (active).
CCCCCCCCc1nc(=S)[nH][nH]1 was tested, and the manual score was 0.5 (inactive).
With COc1ccc(CN(CCC#N)C(=S)NC(=O)c2ccccc2)cc1 the manual score was 1 (active).
For CCCCCCn1cnc2c(c1=O)c1nc3ccccc3nc1n2/N=C/c1ccco1, the manual score was 0 (inactive).
With C/C(=N\NC(=O)c1csc(C)c1C)c1ccc(Cl)s1 the manual score was 0 (inactive).
For CC(C)OC(=O)c1c(NS(=O)(=O)c2ccccc2)sc2c1CCCC2, the manual score was 1 (active).
For CC1CCCCN1CC(=O)Nc1ccc(Oc2ccccc2)cc1 (stereo not given), the manual score was 0 (inactive).
COc1ccc(-c2c3c(=O)n(C)c(=O)n(C)c3cn2-c2ccccc2)cc1 was tested, and the manual score was 0 (inactive).
COc1cccc(C(=O)Nc2nc(-c3ccccc3)c(-c3ccccc3)o2)c1 was tested, and the manual score was 1 (active).
For CCN(CC)S(=O)(=O)c1cccc(-c2n[nH]c(=S)n2/N=C/c2ccc(C(=O)OC)cc2)c1, the manual score was 0 (inactive).
For Cc1ccc(-c2nnn(CC(=O)N3CCCCC3)n2)c(-n2cnnn2)c1, the manual score was 0 (inactive).
With N#Cc1nc(Cc2ccccc2)oc1NCCc1ccccc1 the manual score was -0.5 (inactive).
In the case of COC(=O)C1=NN(C(=O)c2ccc(C)cc2)C(O)(c2ccc(Cl)cc2)C1 (stereo not given), the manual score is reported as 1 (active).
With Cc1ccc(OCC(O)Cn2c(=N)n(CCN3CCCCC3)c3ccccc32)cc1 (stereo not given) the manual score was -1 (active).
With CCOc1ccccc1NC(=O)Nc1cccc(C(C)=O)c1 the manual score was 0 (inactive).
In the case of COc1ccc2nc(NC(=S)N(C)C)sc2c1, the manual score is reported as 1 (active).
In the case of Cc1ccc(N(C(=O)CCC(=O)Nc2cc(C)on2)C(C(=O)NC2CCCC2)c2cccs2)cc1 (stereo not given), the manual score is reported as -1 (active).
In the case of O=C(/C=C/c1cccs1)NC(=S)NNC(=O)Cc1cccs1, the manual score is reported as 0 (inactive).
In the case of CC1(C)CC2CC(C)(CN2c2ncnc3ccccc23)C1 (stereo not given), the manual score is reported as -1 (active).
O=S(=O)(Nc1nc(-c2sccc2Cl)cs1)c1cc(Cl)ccc1Cl was tested, and the manual score was 0 (inactive).
Cc1cccc(/C=c2\s/c(=C\C(=O)C(C)(C)C)[nH]c2=O)c1 was tested, and the manual score was 0 (inactive).
With CCn1c(O)c(N=NC2=NC(=O)CS2)c2cc(C)ccc21 the manual score was 0 (inactive).
With O=C(NC(=S)NCc1ccccc1)c1ccccc1F the manual score was 0.5 (inactive).
With NC1=NC2(CCCCC2)n2c(nc3ccccc32)N1 the manual score was 0 (inactive).
With C/C(=N\NC(N)=S)c1ccc(Cl)s1 the manual score was 0 (inactive).
In the case of CCOc1ccc(-n2c(Cc3cc(=O)[nH]c(=O)[nH]3)nnc2SC(C)C(=O)OC)cc1 (stereo not given), the manual score is reported as 0 (inactive).
In the case of Cn1cccc1CNC1CCCC1, the manual score is reported as 0 (inactive).
For S=C(Nc1ccc(Oc2ccccc2)cc1)NC1CCCC1, the manual score was 1 (active).
O=C(O)c1ccccc1C(=O)Nc1ccc(-c2csc(-c3ccccc3)n2)cc1 was tested, and the manual score was 0 (inactive).
With CCOC(=O)C1CCN(C(=O)CN(c2ccc(Cl)c(C(F)(F)F)c2)S(C)(=O)=O)CC1 the manual score was 0 (inactive).
CCC(CC)c1nnc(NC(=O)C2COc3ccccc3O2)s1 (stereo not given) was tested, and the manual score was 0 (inactive).
CCN(CC)CCn1c(=S)[nH]c2cc(Cl)ccc2c1=O was tested, and the manual score was 0 (inactive).
COc1ccc(Cl)cc1C(=O)CSc1nnnn1C1CCCC1 was tested, and the manual score was 0 (inactive).
In the case of CN1C=CC2=C(C#N)C(N)C(C#N)(C#N)C(c3ccccc3)C2C1 (stereo not given), the manual score is reported as 3 (inactive).
CCOC(=O)c1c(C)c(C(=O)N2CCc3ccccc3C2)c(C)n1CC was tested, and the manual score was -1 (active).
With Cc1ccc(/C=N/NC(=S)N2CCOCC2)cc1 the manual score was 1 (active).
CCOC(=O)C1=C(C)NC2=C(C(=O)CC(c3ccc(OC)c(OC)c3)C2)C1c1ccc(C)o1 (stereo not given) was tested, and the manual score was 0 (inactive).
For FC(F)(F)c1cnc(NNC(=S)Nc2ccccc2Cl)c(Cl)c1, the manual score was 1 (active).
In the case of C=CCN(CC=C)C(=S)NC(=O)/C=C/c1ccc(C)cc1, the manual score is reported as 1 (active).
Cn1c(N2CCCC2)nc2c1c(=O)n(Cc1ccc(Cl)cc1)c(=O)n2C was tested, and the manual score was -0.5 (inactive).
For CCOC(=O)c1cc(-c2ccc(Cl)cc2)nc2c1c(C)nn2CCC#N, the manual score was 0 (inactive).
For N#CCCn1nc(-c2ccc(Cl)cc2)cc1Nc1ccccc1NC(=O)C(F)(F)F, the manual score was 1 (active).
COc1cc(/C=C2\SC(=S)NC2=O)ccc1OS(=O)(=O)c1ccccc1 was tested, and the manual score was 1 (active).
In the case of CC(c1ccco1)N(C(=O)c1ccccc1NS(=O)(=O)c1cc([N+](=O)[O-])ccc1Cl)c1ccccn1 (stereo not given), the manual score is reported as 0 (inactive).
For S=c1[nH]ccn1-c1cccc(Cl)c1, the manual score was 0 (inactive).
For CCN(c1ccc2c(c1)OCO2)S(=O)(=O)c1cc(Br)cc2c1N(C(=O)C1CC1)CC2, the manual score was -1 (active).
With CCSc1nnc(NC(=O)NC(CC)(C(F)(F)F)C(F)(F)F)s1 the manual score was 1 (active).
With CCOC(=O)C1=C(C)N=C2SCCC(=O)N2C1c1sccc1C (stereo not given) the manual score was 0 (inactive).
For CCCCCNc1nc(-c2ccccc2)cs1, the manual score was 0 (inactive).
In the case of CC(=O)c1cccc(NC(=S)NC(=O)c2cccc(Cl)c2)c1, the manual score is reported as 1 (active).
In the case of COc1ccc(-c2nnc(NC(=O)c3ccc(F)cc3)o2)cc1, the manual score is reported as 1 (active).
For CCOc1ccc(Br)cc1/C(C)=N\NC1=NCCN1, the manual score was -1 (active).
For O=C(NC(=S)Nc1ccc(N2CCCCC2)cc1)c1ccco1, the manual score was 1 (active).
For COc1cccc(NC(=O)Cn2cc3c(n2)CCCCC3)c1, the manual score was 1 (active).
With C/C(=N\NC(=S)Nc1cccc(C)c1)c1cccc(N)c1 the manual score was 0 (inactive).
